Records with an inconclusive call do not appear. The source made the active and inactive calls. The calls were made as follows, unless noted: active = hit-call score of the fitted dose curve at least 0.9, where 1 is the maximum; inactive = score below 0.9.
Tests used:
[1] = ATG_M_19_CIS: Attagene CIS-FACTORIAL HepG2 Assay for M19 Transcription Factor (Internal Marker) (AID 2282939); settings: HepG2 Attagene CIS-FACTORIAL M19 internal marker reporter; actives raise or lower the signal
Method in brief: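 HepG2 cells transiently transfected with cis-regulated multiplexed reporter units, dosed 24 h. Reporter mRNA quantified by RT-PCR and capillary electrophoresis; internal background marker fitted bidirectionally versus DMSO.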

[2] = ATG_FoxO_CIS: Attagene CIS-FACTORIAL HepG2 Assay for human Forkhead box O (FoxO) (AID 2282943); settings: HepG2 Attagene cis-reporter, FoxO element, mRNA; actives raise or lower the signal
Method in brief: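 Transfected HepG2 reporter cells exposed to test chemical for 24 h; reporter RNA measured by reverse transcription, PCR and fluorescent capillary electrophoresis; curves fitted for increases and decreases against DMSO.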

[3] = target: Hepatocyte nuclear factor 6 (Homo sapiens) (UniProt Q9UBC0); assay: ATG_HNF6_CIS: Attagene CIS-FACTORIAL HepG2 Assay for human Hepatocyte Nuclear Factor 6 (HNF6) (AID 2282952); settings: HepG2 Attagene cis-factorial HNF6 reporter transcription; actives raise or lower the signal
Hepatocyte nuclear factor 6 (Homo sapiens), sequence (Q9UBC0 whole entry, looked up, the tested form may be a part): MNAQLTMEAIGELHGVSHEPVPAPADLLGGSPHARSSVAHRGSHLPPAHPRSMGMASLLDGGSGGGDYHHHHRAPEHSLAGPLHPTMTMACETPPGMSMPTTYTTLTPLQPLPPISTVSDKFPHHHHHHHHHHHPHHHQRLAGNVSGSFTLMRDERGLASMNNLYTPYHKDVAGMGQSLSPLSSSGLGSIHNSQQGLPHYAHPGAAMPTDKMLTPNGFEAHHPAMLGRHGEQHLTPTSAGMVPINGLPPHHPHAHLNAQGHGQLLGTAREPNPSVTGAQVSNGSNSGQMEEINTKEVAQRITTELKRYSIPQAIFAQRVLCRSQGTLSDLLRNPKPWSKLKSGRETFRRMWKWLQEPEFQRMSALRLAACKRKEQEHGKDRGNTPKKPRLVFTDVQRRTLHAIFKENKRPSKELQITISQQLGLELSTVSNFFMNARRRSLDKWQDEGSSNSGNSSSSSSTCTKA
Method in brief: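 Reporter mRNA induction or loss in HepG2 after 24 h exposure; transient cis-MRTU transfection; fragments quantified by capillary electrophoresis; bidirectional analysis, DMSO as negative control.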

[4] = target: Transcription factor Sp1 (Homo sapiens) (UniProt P08047); assay: ATG_Sp1_CIS: Attagene CIS-FACTORIAL HepG2 Assay for human Specificity Protein 1 (Sp1) (AID 2282961); settings: HepG2 Sp1 cis-reporter transcription, actives raise or lower the signal
Transcription factor Sp1 (Homo sapiens), sequence (P08047 whole entry, looked up): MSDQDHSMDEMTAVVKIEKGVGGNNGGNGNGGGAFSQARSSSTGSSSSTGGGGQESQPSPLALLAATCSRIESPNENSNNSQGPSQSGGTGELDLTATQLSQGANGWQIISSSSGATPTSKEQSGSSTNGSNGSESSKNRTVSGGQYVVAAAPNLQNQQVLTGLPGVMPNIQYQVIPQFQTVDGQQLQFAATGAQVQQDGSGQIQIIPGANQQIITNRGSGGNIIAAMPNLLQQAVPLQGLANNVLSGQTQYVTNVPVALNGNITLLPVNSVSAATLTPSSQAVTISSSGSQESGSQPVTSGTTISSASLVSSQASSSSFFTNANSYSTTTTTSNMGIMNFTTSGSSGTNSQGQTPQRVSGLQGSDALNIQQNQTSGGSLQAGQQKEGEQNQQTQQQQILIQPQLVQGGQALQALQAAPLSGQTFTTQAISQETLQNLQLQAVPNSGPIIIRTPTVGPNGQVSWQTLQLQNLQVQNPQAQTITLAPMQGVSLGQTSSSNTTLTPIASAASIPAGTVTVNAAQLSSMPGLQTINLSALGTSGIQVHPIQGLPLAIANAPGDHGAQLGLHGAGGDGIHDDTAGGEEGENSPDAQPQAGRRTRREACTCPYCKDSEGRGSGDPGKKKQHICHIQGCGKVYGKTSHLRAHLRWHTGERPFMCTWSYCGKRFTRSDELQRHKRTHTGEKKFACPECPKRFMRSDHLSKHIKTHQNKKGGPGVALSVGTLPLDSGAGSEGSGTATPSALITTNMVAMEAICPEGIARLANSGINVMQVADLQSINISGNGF
Method in brief: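 HepG2 cells transiently transfected with multiple reporter transcription units driven by cis-regulatory elements; Sp1-responsive reporter mRNA measured 24 h after dosing by RT-PCR and capillary electrophoresis fluorescence, fitted bidirectionally against DMSO baseline.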

[5] = ATG_SREBP_CIS: Attagene CIS-FACTORIAL HepG2 Assay for human Sterol Regulatory Element Binding (SREBP) (AID 2282962); settings: HepG2 Attagene cis-factorial SREBP reporter, mRNA; actives raise or lower the signal
Method in brief: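 Transfected HepG2 (cis-regulated reporter library, endogenous TFs) → compound 24 h → total RNA → oligo(dT) RT → reporter-specific PCR → FAM primer extension, HpaI cut → CE fluorescence. Fit bidirectional vs DMSO.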

[6] = ATG_TA_CIS: Attagene CIS-FACTORIAL HepG2 Assay for human TA Basal Promoter (AID 2282964); settings: HepG2 Attagene CIS-factorial TA basal promoter reporter; actives raise or lower the signal
Method in brief: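 HepG2 cells transiently transfected with multiple reporter units under cis promoter elements, reporting endogenous transcription factor activity; this endpoint tracks the TA basal promoter as background control. Reporter mRNA after 24 h dosing measured by RT-PCR/capillary electrophoresis; bidirectional fits versus DMSO.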

[7] = ATG_TCF_b_cat_CIS: Attagene CIS-FACTORIAL HepG2 Assay for human T-Cell-Factor with beta-catenin (TCF/b-cat) (AID 2282965); settings: HepG2 TCF/beta-catenin cis-reporter transcription, actives raise or lower the signal
Method in brief: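 Cells of the HepG2 line carry transiently transfected reporter units whose promoters respond to endogenous factors. Twenty-four hours post-dosing, reporter mRNA induction is measured by fluorescent RT-PCR and capillary electrophoresis, with DMSO as baseline.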

[8] = ATG_TAL_CIS: Attagene CIS-FACTORIAL HepG2 Assay for human TAL Basal Promoter (AID 2282966); settings: HepG2 Attagene cis-factorial TAL promoter reporter; actives raise or lower the signal;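 also: background control endpoint measuring basal TAL promoter reporter mRNA not a specific factor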
Method in brief: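 Readout: reporter mRNA, fluorescence by CE. System: HepG2, transient multi-reporter transfection, endogenous TF activity. Exposure: 24 h. Analysis: bidirectional, DMSO-normalized; background control.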

[9] = ATG_TGFb_CIS: Attagene CIS-FACTORIAL HepG2 Assay for human Transforming Growth Factor (TGF) (AID 2282967); settings: HepG2 Attagene CIS TGFb reporter, mRNA transcription; actives raise or lower the signal
Method in brief: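 HepG2 cells transiently transfected with cis-promoter-driven multiple reporter units measure endogenous TF activity; reporter mRNA quantified at 24 h by RT-PCR, FAM labeling, HpaI digestion and capillary electrophoresis. Bidirectional fit vs DMSO.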

[10] = ATG_VDRE_CIS: Attagene CIS-FACTORIAL HepG2 Assay for human Vitamin D Receptor Element (VDRE) (AID 2282968); settings: HepG2 VDRE cis-reporter transcription, actives raise or lower the signal
Method in brief: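 Transiently transfected HepG2 cells carrying cis-regulated reporter transcription units were exposed for 24 h. Reporter mRNA was measured by RT-PCR with fluorescent labelling and capillary electrophoresis, and fitted in both directions against DMSO.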

[11] = target: Transcriptional activator Myb (Homo sapiens) (UniProt P10242); assay: ATG_Myb_CIS: Attagene CIS-FACTORIAL HepG2 Assay for human Myeloblastosis (Myb) Proto-Oncogene Transcription Factor (AID 2282986); settings: HepG2 Attagene CIS-FACTORIAL Myb reporter transcription; actives raise or lower the signal
Transcriptional activator Myb (Homo sapiens), sequence (P10242 whole entry, looked up): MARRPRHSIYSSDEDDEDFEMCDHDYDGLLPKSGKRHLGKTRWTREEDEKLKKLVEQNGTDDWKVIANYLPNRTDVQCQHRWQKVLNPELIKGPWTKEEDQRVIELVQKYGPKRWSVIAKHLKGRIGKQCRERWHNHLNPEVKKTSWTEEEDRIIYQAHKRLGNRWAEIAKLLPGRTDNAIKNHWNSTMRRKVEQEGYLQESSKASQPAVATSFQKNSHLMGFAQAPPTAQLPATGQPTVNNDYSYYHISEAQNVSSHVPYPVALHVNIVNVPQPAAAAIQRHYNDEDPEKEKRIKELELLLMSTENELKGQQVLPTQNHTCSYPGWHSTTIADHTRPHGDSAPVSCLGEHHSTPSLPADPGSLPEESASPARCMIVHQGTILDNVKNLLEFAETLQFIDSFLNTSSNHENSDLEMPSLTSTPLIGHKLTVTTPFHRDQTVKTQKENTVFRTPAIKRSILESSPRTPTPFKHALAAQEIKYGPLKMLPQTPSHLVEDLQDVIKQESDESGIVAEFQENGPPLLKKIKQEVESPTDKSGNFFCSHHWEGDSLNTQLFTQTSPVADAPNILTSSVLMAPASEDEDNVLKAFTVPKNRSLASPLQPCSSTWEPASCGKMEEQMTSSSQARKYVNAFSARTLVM
Method in brief: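 HepG2 cells were transiently transfected with cis-regulated multiple reporter transcription units reflecting endogenous Myb activity, then exposed to compound for 24 hours. Reporter mRNA was measured by RT-PCR with capillary electrophoresis; bidirectional fitting versus DMSO baseline.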

[12] = target: Nuclear respiratory factor 1 (Homo sapiens) (UniProt Q16656); assay: ATG_NRF1_CIS: Attagene CIS-FACTORIAL HepG2 Assay for human Nuclear Respiratory Factor 1 (NRF1) Orphan Gene (AID 2282987); settings: HepG2 NRF1 cis-element reporter, Attagene multiplex; actives raise or lower the signal
Nuclear respiratory factor 1 (Homo sapiens), sequence (Q16656 whole entry, looked up): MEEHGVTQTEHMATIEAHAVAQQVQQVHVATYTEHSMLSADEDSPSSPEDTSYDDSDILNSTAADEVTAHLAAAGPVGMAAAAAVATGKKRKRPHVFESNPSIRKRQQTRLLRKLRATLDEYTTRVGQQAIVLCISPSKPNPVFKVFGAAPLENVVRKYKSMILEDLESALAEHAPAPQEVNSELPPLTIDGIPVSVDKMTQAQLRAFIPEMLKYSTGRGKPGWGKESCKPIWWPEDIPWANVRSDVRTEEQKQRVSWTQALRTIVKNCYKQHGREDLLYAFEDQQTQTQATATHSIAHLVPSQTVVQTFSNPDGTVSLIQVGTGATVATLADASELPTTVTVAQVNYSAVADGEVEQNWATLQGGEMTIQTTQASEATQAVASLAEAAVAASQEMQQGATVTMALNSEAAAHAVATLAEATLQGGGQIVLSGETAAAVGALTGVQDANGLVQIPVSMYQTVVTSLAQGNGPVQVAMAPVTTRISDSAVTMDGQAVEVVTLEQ
Method in brief: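 HepG2 cells transiently transfected with multiple reporter transcription units under cis-regulatory promoter control, so endogenous transcription-factor activity is read. After 24 h compound exposure, reporter mRNA quantified by RT-PCR, fluorescent labelling, HpaI digestion and capillary electrophoresis; bidirectional fitting versus DMSO.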

[13] = ATG_NFI_CIS: Attagene CIS-FACTORIAL HepG2 Assay for human Nuclear Factor I (NFI) (AID 2282989); settings: HepG2 cis-regulatory reporter, NFI response element transcription; actives raise or lower the signal
Method in brief: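 Endogenous TF activity in HepG2 cells transiently transfected with cis-element-driven multiplexed reporter units, read 24 h after dosing. Reporter mRNA quantified by RT-PCR, 6-FAM labelling, HpaI digestion and capillary electrophoresis; bidirectional fit versus DMSO.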

[14] = ATG_NF_kB_CIS: Attagene CIS-FACTORIAL HepG2 Assay for human Nuclear Factor Kappa B (NF-kB) (AID 2282991); settings: HepG2 Attagene cis-factorial NF-kB reporter mRNA; actives raise or lower the signal
Method in brief: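 HepG2 cells transiently transfected with multiplexed cis-element reporter units measuring endogenous transcription factor activity; reporter mRNA read 24 h after dosing by RT-PCR, fluorescent labelling, HpaI digestion and capillary electrophoresis. Bidirectional fit against DMSO baseline.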

[15] = ATG_Oct_MLP_CIS: Attagene CIS-FACTORIAL HepG2 Assay for human Octamer-Binding Transcription Factor (Oct) (AID 2282993); settings: HepG2 Attagene cis-factorial Oct reporter, mRNA; actives raise or lower the signal
Method in brief: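 HepG2 cells transiently transfected with cis-element-driven reporter transcription units (endogenous TF activity); 24 h compound exposure. Reporter mRNA quantified by RT-PCR, 6-FAM labelling, HpaI digestion and capillary electrophoresis; bidirectional fit versus DMSO baseline.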

[16] = target: Peroxisome proliferator-activated receptor gamma (Homo sapiens) (UniProt P37231); assay: ATG_PPARg_TRANS: Attagene TRANS-FACTORIAL HepG2 Assay for human Peroxisome Proliferator-activated Receptor-gamma (PPARg) (AID 2283007; active = hit-call score of the fitted dose curve at least 0.9, where 1 is the maximum)
Peroxisome proliferator-activated receptor gamma (Homo sapiens), sequence (P37231 whole entry, looked up, the tested form may be a part): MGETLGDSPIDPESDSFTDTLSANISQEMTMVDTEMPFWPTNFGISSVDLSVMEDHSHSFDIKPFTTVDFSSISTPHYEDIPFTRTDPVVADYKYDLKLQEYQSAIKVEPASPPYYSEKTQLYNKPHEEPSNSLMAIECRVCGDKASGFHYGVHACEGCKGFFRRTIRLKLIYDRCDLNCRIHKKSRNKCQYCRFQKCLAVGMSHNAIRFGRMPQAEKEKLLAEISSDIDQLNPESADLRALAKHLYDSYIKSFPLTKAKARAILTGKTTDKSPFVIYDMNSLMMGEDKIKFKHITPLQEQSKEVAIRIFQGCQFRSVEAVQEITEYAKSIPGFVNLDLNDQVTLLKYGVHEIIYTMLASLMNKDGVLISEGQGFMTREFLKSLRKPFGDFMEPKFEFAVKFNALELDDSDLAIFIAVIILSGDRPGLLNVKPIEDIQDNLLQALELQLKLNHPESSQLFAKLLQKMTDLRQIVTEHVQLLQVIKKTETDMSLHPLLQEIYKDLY
Method in brief: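 HepG2 cells transiently transfected with multiplexed GAL4-UAS reporter units and exogenous chimeric NR-Gal4 proteins; reporter mRNA quantified after 24 h compound exposure by RT-PCR, fluorescent labelling, HpaI digestion and capillary electrophoresis; gain-of-signal fitted versus DMSO baseline.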

[17] = target: Nuclear receptor subfamily 1 group I member 2 (Homo sapiens) (UniProt O75469); assay: ATG_PXR_TRANS: Attagene TRANS-FACTORIAL HepG2 Assay for human Pregnane X Receptor (PXR) (AID 2283008; active = hit-call score of the fitted dose curve at least 0.9, where 1 is the maximum)
Nuclear receptor subfamily 1 group I member 2 (Homo sapiens), sequence (O75469 whole entry, looked up, the tested form may be a part): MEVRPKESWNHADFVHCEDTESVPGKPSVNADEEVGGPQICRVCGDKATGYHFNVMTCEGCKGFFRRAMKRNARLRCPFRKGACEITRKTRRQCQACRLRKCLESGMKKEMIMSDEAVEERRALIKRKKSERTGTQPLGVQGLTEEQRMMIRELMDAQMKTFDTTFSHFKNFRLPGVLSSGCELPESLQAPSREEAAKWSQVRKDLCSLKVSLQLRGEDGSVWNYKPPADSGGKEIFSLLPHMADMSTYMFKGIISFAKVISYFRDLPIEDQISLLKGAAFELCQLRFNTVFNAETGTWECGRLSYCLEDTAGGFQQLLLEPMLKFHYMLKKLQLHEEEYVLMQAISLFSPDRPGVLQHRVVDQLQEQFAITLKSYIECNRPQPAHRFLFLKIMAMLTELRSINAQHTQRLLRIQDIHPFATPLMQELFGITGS
Method in brief: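 Read-out is fluorescence of labelled reporter cDNA fragments separated by capillary electrophoresis after RT-PCR and HpaI digestion. Source: HepG2 cells carrying PXR-GAL4/UAS reporter constructs, treated 24 h; activity fitted upward relative to DMSO.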

[18] = target: Aryl hydrocarbon receptor (Homo sapiens) (UniProt P35869); assay: ATG_Ahr_CIS: Attagene CIS-FACTORIAL HepG2 Assay for human Aryl Hydrocarbon Receptor (Ahr) (AID 2282930); settings: HepG2 AhR cis-factorial reporter transcription; actives raise or lower the signal
Aryl hydrocarbon receptor (Homo sapiens), sequence (P35869 whole entry, looked up): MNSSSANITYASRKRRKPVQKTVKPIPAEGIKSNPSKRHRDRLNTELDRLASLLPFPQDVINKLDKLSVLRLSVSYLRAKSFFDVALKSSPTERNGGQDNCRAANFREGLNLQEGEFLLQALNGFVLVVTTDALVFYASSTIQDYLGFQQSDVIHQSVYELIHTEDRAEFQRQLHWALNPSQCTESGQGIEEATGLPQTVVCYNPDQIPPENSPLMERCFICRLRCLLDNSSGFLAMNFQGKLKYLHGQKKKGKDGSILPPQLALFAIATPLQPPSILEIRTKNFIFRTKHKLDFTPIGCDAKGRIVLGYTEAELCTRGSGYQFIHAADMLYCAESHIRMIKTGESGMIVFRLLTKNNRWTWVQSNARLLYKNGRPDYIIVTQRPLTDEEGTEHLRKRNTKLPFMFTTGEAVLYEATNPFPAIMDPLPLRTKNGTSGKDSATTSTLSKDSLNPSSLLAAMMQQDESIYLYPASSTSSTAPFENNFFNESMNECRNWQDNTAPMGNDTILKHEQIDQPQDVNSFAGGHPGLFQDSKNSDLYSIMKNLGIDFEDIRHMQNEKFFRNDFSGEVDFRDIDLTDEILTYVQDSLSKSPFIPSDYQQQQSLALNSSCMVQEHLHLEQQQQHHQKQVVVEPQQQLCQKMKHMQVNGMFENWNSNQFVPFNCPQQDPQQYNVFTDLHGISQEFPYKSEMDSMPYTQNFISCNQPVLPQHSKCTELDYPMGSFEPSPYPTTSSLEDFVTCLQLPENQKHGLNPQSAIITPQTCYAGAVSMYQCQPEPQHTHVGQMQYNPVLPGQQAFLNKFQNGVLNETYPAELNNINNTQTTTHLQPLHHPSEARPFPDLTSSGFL
Method in brief: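 Endogenous factor activity is tracked through cis-promoter reporter units transfected into HepG2 cells. Transcript levels at 24 h are read by fluorescent RT-PCR and capillary electrophoresis, with activity in either direction scored relative to DMSO.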

[19] = ATG_PBREM_CIS: Attagene CIS-FACTORIAL HepG2 Assay for human Phenobarbital-responsive Enhancer Module (PBREM) (AID 2282955); settings: HepG2 PBREM cis-reporter, Attagene multiplexed transcription; actives raise or lower the signal
Method in brief: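 HepG2 cells transiently transfected with multiple cis-regulated reporter transcription units; endogenous factor activity at the PBREM element measured as reporter mRNA 24 h after dosing, via RT-PCR and capillary electrophoresis of fluorescent fragments; bidirectional fitting versus DMSO.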

[20] = target: X-box-binding protein 1 (Homo sapiens) (UniProt P17861); assay: ATG_Xbp1_CIS: Attagene CIS-FACTORIAL HepG2 Assay for human X-box Binding Protein 1 (XBP1) (AID 2282972); settings: HepG2 XBP1 cis-element reporter, Attagene multiplex; actives raise or lower the signal
X-box-binding protein 1 (Homo sapiens), sequence (P17861 whole entry, looked up): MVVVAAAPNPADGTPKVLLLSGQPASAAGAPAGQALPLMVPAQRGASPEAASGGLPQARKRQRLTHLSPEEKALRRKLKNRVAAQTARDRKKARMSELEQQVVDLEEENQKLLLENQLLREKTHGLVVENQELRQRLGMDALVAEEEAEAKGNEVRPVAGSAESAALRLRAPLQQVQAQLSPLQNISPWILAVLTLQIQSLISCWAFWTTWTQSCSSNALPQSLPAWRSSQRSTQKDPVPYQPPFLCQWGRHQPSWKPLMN
Method in brief: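 HepG2, transient MRTU transfection (cis-promoter driven), 24 h compound exposure. Total RNA → oligo(dT) RT → PCR → 6-FAM labeling → HpaI cut → CE. Bidirectional fit vs DMSO.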

Measured: AC50

CN(C)CCC#N
not listed: [18] | [19] | [20]
inactive: all other assays above

CN(N=O)c1ccccc1
inactive: all assays above

N#CC(c1ccccc1)c1ccccc1
active: [10] 30.3 µM | [16] 83.2 µM | [17] 4.59 µM
not listed: [1] | [2] | [14] | [18]
inactive: all other assays above

Nc1ccccc1C(=O)Oc1ccc2ccccc2c1
active: [2] 147 µM | [4] 56.2 µM | [5] 65.5 µM | [7] 164 µM | [8] 116 µM | [9] 12 µM | [11] 162 µM | [12] 139 µM | [13] 85.4 µM | [15] 54.7 µM | [16] 54.9 µM | [17] 48.6 µM
inactive: [3] | [19] | [6] | [10] | [20]

BrCBr
not listed: [14] | [16] | [17]
inactive: all other assays above

Clc1ccc(-c2ccccc2)cc1
active: [4] 117 µM | [13] 152 µM
not listed: [1] | [2]
inactive: all other assays above

O=P(O)(Oc1ccccc1)Oc1ccccc1
not listed: [20]
inactive: all other assays above

Nc1cc(Cl)cc(Cl)c1
active: [7] 79 µM
not listed: [1] | [16]
inactive: all other assays above

CCCCOC(=O)CCC(=O)OCCCC
not listed: [2] | [10] | [14] | [16] | [17]
inactive: all other assays above

Source: PubChem BioAssay (EPA / NIEHS)
